Each structure is given as a SMILES string. Compounds without any hit were thinned out: in the full panel of roughly 83,000, 20% have a hit.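 Each cell line was grown in a 96-well plate and treated with one concentration of compound for 48 hours. Values below 10 were considered active.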 Unmarked numbers belong to inactive results. Calls of active or inactive are those of the source.

What all share (assay): NCI-60 one-dose screen, 48 h (100 = growth as untreated, 0 = no growth, -100 = all killed)
What all share (settings): 10 µM

In assay [1] the test system is HCT-15 colon.
For assay [2], the system named is HT29 colon.
Assay [3] has as its system SNB-75 CNS.
In assay [4] the test system is SNB-19 CNS.
The subject of assay [5] is U251 CNS.
In assay [6] the test system is PC-3 prostate.
Assay [7] relates to SK-MEL-5 melanoma.
In assay [8] the test system is UACC-62 melanoma.
For assay [9], the system named is LOX IMVI melanoma.
Assay [10] has as its system SK-MEL-28 melanoma.

Take `CC(=O)OC/C=C(/C)C[P+](c1ccccc1)(c1ccccc1)c1ccccc1`: the growth in assay [1] was 73.3%; in assay [2], 59.8%; in [3], 76.8%; in [4] it was 47%; in [5], 35.8%; in [6] it was 41.3%. For the same compound, the growth was 43.1% in [7], 47.6% in assay [8], 55.2% in assay [9] and 69% in assay [10].

As for `COc1cc(/C=C/c2cc(/C=C/c3ccc(O)c(OC)c3)[nH]c(=O)n2)ccc1O`, the growth in assay [1] is 81.8%; in assay [2] it was -6.41% (active); in assay [3], 44.3%; in assay [4], 82.6%; in assay [5], 55.6%; in assay [6], 61%. Also, the growth was 70.7% in [7], 63.3% in assay [8], 49% in assay [9] and 50.9% in [10].

`Cn1cnc([N+](=O)[O-])c1/C=C1\Oc2ccc(Br)cc2C1=O`: the growth is 70.4% in [1]; 83.8% in [2]; 88.1% in assay [3]; 90.1% in [4]; 101% in assay [5]; 81.5% in assay [6]. For the same compound, the growth in assay [7] was 91.2%; in assay [8] it was 96.6%; in [9] it was 72.8%; in [10] it was 97.4%.

For `O=C(N/N=C/c1cc([N+](=O)[O-])ccc1O)c1cccc2ccccc12`, the growth in [1] is 22.5%; in [2], 65.9%; in [3] it was 55%; in assay [4] it was 53%; in assay [5], 29.8%; in [6], 41.4%. The growth in assay [7] is 39.1%; in assay [8], 9.83% (active); in assay [9], 9.69% (active); in [10], 50%.

In the case of `CCCCCC(=O)O[C@]1(C(C)=O)CCC2C3CCC4=CC(=O)CC[C@]4(C)C3CC[C@@]21C` (stereo not given in full), the growth in assay [1] is 26.2%; in [2], 16.6%; in assay [3], 46.3%; in assay [4] it was 43.7%; in assay [5], 23.9%; in assay [6], 6.12% (active). For the same compound, the growth was -1.8% (active) in assay [7], 18.5% in [8], 10.4% in assay [9] and 49.4% in assay [10].

For the compound `CC[C@@H](C(=O)[C@H](C)[C@H](O)[C@@H](C)[C@H]1O[C@H]([C@@H](CC)C(=O)N(CC)CC)CC[C@H]1C)C1O[C@]2(C=C[C@@H](O)[C@]3(CC[C@@](C)([C@H]4CC[C@](O)(CC)[C@H](C)O4)O3)O2)[C@H](C)C[C@@H]1C` (stereo not given in full), the growth is 9.17% (active) in [1]; 13.8% in assay [2]; 6.47% (active) in assay [3]; 12.8% in [4]; 24.2% in assay [5]; 3.64% (active) in assay [6]. In addition, the growth in [7] is -74.7% (active); in assay [8] it was 14.3%; in assay [9] it was 31%; in assay [10], 27%.

On to `CCN(CC)CCCOc1cccc2c1C(=O)c1cccc(OCCCN(CC)CC)c1C2=O`, for which the growth in assay [1] is 34.5%; in assay [2] it was 11%; in assay [3], 52.6%; in assay [4] it was 34.1%; in [5], 31.2%; in assay [6] it was 33.2%. In addition, the growth in assay [7] is 46.6%; in assay [8] it was 53%; in assay [9], 16.9%; in [10], 61.2%.

In the case of `O=C(CCCCCCC(=O)Nc1ccccc1)NO`, the growth is 33.9% in assay [1]; 7.15% (active) in assay [2]; 18% in assay [3]; 25% in assay [4]; -20.1% (active) in [5]; 10.4% in [6]. For the same compound, the growth was -54.4% (active) in assay [7], -42.8% (active) in assay [8], -3.4% (active) in assay [9] and 5.94% (active) in [10].

On to `COc1ccc2c(c1)C(=O)/C(=C/c1cccc(OCC(=O)c3ccc([N+](=O)[O-])cc3)c1)CO2`, for which the growth in assay [1] is -37.6% (active); in [2], 6.81% (active); in assay [3], 55.5%; in assay [4], 90.1%; in [5], 22.4%; in [6] it was 22.5%. Besides, the growth was 15.8% in [7], 46.7% in assay [8], -100% (active) in [9] and 43.9% in assay [10].

As to `COc1ccc(/C=C2\CCCC3C2=Nc2ccccc2NC3c2ccc(OC)cc2)cc1` (stereo not given), the growth in assay [1] was 93.9%; in [2], 74.8%; in assay [3], 101%; in [4], 92%; in [5], 80.9%; in assay [6], 86.9%. Besides, the growth was 88.5% in assay [7], 68% in assay [8], 57.4% in [9] and 98.3% in assay [10].

With `CN(C)CCOc1ccc(-c2nc3sccn3c2-c2ccnc(S(C)(=O)=O)n2)cc1`, the growth is 101% in [1]; 103% in [2]; 88.5% in [3]; 99.1% in assay [4]; 95.1% in assay [5]; 87.2% in assay [6]. For the same compound, the growth is 101% in [7], 105% in [8], 97.5% in [9] and 110% in assay [10].

Regarding `O=C(CCCCC(=O)Oc1c(Cl)cc(Cl)cc1[N+](=O)[O-])Oc1c(Cl)cc(Cl)cc1[N+](=O)[O-]`, the growth in [1] is 100%; in [2], 103%; in assay [3], 93.9%; in assay [4], 105%; in assay [5] it was 98%; in [6], 104%. The growth in assay [7] was 102%; in assay [8] it was 102%; in assay [9] it was 92%; in [10], 111%.

As for `COc1ccc(-c2cc(-c3ccccc3)nc(SCCCC(=O)NO)n2)cc1`, the growth was 10.8% in assay [1]; 5.87% (active) in assay [2]; -20.1% (active) in [3]; 10.6% in assay [4]; -24.5% (active) in assay [5]; 9.65% (active) in [6]. Moreover, the growth was -57.8% (active) in [7], -65.9% (active) in assay [8], -65.4% (active) in [9] and 19.2% in [10].

These data come from PubChem BioAssay (NCI).
